Measured values as given in PubChem BioAssay.
Unmarked numbers belong to inactive results. Active and inactive are the calls of the source. Rule as the data show it, unless noted: active = inhibition above about 33%; inactive = the rest.

What was measured:
[1] = molecular target: Nuclear receptor coactivator 1 (Homo sapiens) (UniProt Q15788); assay: SRC1 coactivator transcriptional activity inhibitors, confirmation, cell-based, luminescence, quadruplicate (AID 588820;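 active = mean inhibition above 46.68%, the untreated control wells mean plus 3 SD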;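 also: 0% = DMSO wells and 100% = gossypol 36 µM treated wells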); settings: HEK293 GAL4-SRC1 luciferase reporter, at 3.6 µM, hits give high values
Nuclear receptor coactivator 1 (Homo sapiens), sequence (Q15788 whole entry, looked up, the tested form may be a part): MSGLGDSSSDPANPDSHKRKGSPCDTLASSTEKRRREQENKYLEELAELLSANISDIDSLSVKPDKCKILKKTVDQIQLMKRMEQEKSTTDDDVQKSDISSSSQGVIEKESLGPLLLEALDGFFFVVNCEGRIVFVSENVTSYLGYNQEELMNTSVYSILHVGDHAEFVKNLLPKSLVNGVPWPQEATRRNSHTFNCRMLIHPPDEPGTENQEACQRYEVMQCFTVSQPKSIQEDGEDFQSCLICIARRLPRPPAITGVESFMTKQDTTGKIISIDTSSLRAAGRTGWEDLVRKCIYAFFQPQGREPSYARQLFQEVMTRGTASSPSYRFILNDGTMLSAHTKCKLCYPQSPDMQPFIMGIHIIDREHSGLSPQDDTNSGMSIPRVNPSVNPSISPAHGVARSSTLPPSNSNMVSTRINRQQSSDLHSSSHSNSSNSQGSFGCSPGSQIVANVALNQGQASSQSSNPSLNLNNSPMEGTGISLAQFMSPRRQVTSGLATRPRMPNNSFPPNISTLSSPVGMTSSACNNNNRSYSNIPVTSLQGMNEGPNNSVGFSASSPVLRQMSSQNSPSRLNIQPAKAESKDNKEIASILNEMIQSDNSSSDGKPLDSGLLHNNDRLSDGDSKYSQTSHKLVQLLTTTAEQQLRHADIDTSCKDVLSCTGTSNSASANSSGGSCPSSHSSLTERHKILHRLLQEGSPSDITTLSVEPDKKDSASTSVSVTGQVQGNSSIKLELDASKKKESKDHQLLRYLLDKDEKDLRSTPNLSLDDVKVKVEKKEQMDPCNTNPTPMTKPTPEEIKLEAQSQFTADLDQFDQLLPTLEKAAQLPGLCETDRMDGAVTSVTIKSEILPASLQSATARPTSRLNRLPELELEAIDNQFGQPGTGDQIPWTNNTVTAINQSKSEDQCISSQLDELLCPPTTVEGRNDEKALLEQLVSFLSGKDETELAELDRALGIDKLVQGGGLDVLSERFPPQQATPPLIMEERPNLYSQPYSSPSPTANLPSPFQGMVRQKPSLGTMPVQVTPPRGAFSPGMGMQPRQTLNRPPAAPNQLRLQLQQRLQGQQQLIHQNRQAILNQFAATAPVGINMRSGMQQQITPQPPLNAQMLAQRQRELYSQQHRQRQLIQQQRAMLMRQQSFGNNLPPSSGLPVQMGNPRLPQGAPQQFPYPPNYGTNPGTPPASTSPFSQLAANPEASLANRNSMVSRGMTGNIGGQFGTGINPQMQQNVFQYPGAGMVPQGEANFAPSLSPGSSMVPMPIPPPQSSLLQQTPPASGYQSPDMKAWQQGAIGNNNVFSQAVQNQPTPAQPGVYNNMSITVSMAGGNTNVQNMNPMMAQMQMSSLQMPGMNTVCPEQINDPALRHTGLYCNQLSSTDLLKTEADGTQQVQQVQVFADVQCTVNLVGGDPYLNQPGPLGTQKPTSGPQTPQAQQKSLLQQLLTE

[2] = VP16 transactivation inhibitors, counter-screen for SRC1 inhibitor project, cell-based, luminescence, high throughput (AID 588824; in the data active = inhibition above about 25%); settings: cell-based VP16 transactivation luciferase luminescence; at 3.6 µM; hits give high values
[3] = StAR promoter reporter inhibitors, counter-screen for LRH-1 inverse agonist project, cell-based, luminescence, high throughput (AID 651611; in the data active = inhibition above about 28%); settings: StAR promoter luciferase reporter counterscreen, at 3.6 µM, hits give high values
[4] = molecular target: Nuclear receptor subfamily 5 group A member 2 (Homo sapiens) (UniProt O00482); assay: LRH-1 (NR5A2) inverse agonists, retest, confirmation, cell-based, luminescence (AID 651613; in the data active = inhibition above about 42%;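 also: HEK293T cells co-transfected with LRH-1 and StAR promoter luciferase reporter; 0% = vehicle wells and 100% = parental cells lacking receptor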); settings: cell-based LRH-1 luciferase reporter, inverse agonism; at 3.6 µM; hits give high values
Nuclear receptor subfamily 5 group A member 2 (Homo sapiens), sequence (O00482 whole entry, looked up): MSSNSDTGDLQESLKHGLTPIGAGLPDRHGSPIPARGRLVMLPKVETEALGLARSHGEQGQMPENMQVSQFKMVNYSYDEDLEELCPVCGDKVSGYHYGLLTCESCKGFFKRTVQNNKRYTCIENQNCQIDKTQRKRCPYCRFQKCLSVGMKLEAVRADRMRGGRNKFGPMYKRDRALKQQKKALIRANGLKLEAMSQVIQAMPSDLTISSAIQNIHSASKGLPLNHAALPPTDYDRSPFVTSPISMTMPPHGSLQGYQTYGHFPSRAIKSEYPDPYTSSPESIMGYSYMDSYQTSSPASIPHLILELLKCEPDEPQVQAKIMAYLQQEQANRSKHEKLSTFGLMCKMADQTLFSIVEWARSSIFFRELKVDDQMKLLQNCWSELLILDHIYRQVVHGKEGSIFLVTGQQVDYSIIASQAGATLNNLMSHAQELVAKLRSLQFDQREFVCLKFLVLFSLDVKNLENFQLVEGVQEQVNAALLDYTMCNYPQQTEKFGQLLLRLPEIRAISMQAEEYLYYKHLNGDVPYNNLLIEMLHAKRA

[5] = molecular target: Steroidogenic factor 1 (Homo sapiens) (UniProt Q13285); assay: SF1 (NR5A1) inverse agonists, counter-screen for LRH-1 inverse agonist project, cell-based, luminescence, high throughput (AID 651614; in the data active = inhibition above about 44%;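 also: cells cotransfected with StAR promoter reporter and SF1 expression vector; 0% = vehicle on cells with receptor and 100% = vehicle on cells lacking receptor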); settings: cell-based SF1 luciferase reporter, at 3.6 µM, hits give high values
Steroidogenic factor 1 (Homo sapiens), sequence (Q13285 whole entry, looked up, the tested form may be a part): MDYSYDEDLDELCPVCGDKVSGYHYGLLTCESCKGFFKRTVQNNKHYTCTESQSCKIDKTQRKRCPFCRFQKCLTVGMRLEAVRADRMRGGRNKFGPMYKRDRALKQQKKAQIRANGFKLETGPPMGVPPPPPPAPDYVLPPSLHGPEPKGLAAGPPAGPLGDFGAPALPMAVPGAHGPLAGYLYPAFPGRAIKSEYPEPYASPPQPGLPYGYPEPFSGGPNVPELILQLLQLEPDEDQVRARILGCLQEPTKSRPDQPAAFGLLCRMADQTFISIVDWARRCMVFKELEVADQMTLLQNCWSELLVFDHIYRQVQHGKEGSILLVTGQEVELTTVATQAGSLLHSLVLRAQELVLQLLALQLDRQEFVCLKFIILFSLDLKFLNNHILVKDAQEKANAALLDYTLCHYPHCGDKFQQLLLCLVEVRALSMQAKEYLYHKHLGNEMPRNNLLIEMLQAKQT

[6] = VP16 transactivation reporter inhibitors, counter-screen for LRH-1 inverse agonist project, cell-based, luminescence, high throughput (AID 651615); settings: Gal4-VP16 luciferase reporter cells, at 3.6 µM, hits give high values

| Structure (SMILES) | inhibition [1] [%] | inhibition [2] | inhibition [3] | inhibition [4] | inhibition [5] | inhibition [6] |
| --- | --- | --- | --- | --- | --- | --- |
| CN(C)c1ccc(Sc2ccc3nc(N)nc(N)c3c2)cc1 | 14.5 | 27.5% (active) | 60.9% (active) | 107% (active) | 61.6% (active) | 80.2% (active) |
| O=C(NCc1ccccc1)c1cccc(NC(=O)c2ccccc2)c1 | -0.73 | 39.8% (active) | 32.8% (active) | 52.4% (active) | 59.2% (active) | 62% (active) |
| CCCCn1c2c(c(=N)c3c1CCC3)CCC2 | 4.17 | 33.1% (active) | 26.5% | 80.5% (active) | 61.9% (active) | 61% (active) |
| CCN(CC)CCn1nc2c3c(cccc3c1=O)-c1ccccc1-2 | 28.6 | 54.7% (active) | 54.2% (active) | 84.5% (active) | 80.1% (active) | 79.5% (active) |
| CCCCCCCCNc1ncnc2ccccc12 | -40.4 | 29.4% (active) | 22.2% | 63.7% (active) | 56.2% (active) | 63.4% (active) |
| COc1cccc2c1C(=O)c1c(O)c3c(c(O)c1C2=O)C[C@@](O)(C(=O)CO)C[C@@H]3OC1CC(N)C(O)C(C)O1 (stereo not given in full) | -127 | 71.4% (active) | -14.6% | 87.5% (active) | 70.6% (active) | 82.6% (active) |
| Brc1ccc2c(c1)-c1ccccc1C1=NCCN12 | -49.1 | 40.9% (active) | 39% (active) | 104% (active) | 75.8% (active) | 71.6% (active) |
| Cc1ccc(Oc2ccc(OCC(=O)Nc3ccncc3)cc2)cc1 | -33.1 | 41.3% (active) | 35.7% (active) | 79.2% (active) | 70.5% (active) | 51% (active) |
| Cc1ccc(/C=C2/CNC/C(=C/c3ccc(C)cc3)C2=O)cc1 | -19.2 | 43.8% (active) | 47% (active) | 79.3% (active) | 64.9% (active) | 80.2% (active) |
| CCOC(=O)c1cc(C#N)c(N2CCN(C(=O)c3cccc(C(F)(F)F)c3)CC2)nc1C(F)(F)F | 15.6 | 29.2% (active) | 15.5% | 48.8% (active) | 51.3% (active) | 32.3% (active) |
